For 23 compounds, Inhibition results are on record in ChEMBL document CHEMBL4513154, “CO-ADD screening of Jain University (India) compounds”.

The term Inhibition denotes the relative decrease from the control value, in per cent.

The subject of assay [1] is Klebsiella pneumoniae. The note with it: Concentration 32 ug.mL-1; ASSAY_TEST Inhibition of Bacterial Growth; detection method Absorption (OD600); MEDIA CAMHB; plate type 384well; NBS; CORNING #3640; time 18 hr.
Assay [2] has as its system Candida albicans. The note with it: 32 ug/mL.
The test system of assay [3] is Cryptococcus neoformans. Conditions: Concentration 32 ug.mL-1; ASSAY_TEST Inhibition of Fungal Growth; detection method Resazurin; Absorption (OD600-OD570); plate type 384well; NBS; CORNING #3640.

Entries with a potency or affinity are not part of this list.

For the compound `CCc1ccc(Nc2nc(N)c(-c3nc4ccccc4c(=O)n3-c3ccccc3)s2)cc1`, the Inhibition in assay [1] is 10.03%; in assay [2] it was 6%; in assay [3], -53.41%.

Turning to `Clc1ccc2nc(-c3cscn3)n(Cc3ccccc3)c2c1`, the Inhibition was 10.47% in assay [1], 0.38% in assay [2] and -41.97% in assay [3].

`N=C(Nc1ccccc1)c1cscn1`: the values for the Inhibition in assay [1], in assay [2] and in assay [3] were -2.19%, 6.13% and 4.1%, respectively.

Take `CC(C)c1ccc(Cn2c(-c3cscn3)nc3c(Cl)cccc32)cc1`: the Inhibition in assay [1] is 2.02%; in assay [2], 2.25%; in assay [3], -5.86%.

For `Fc1cc(Cn2c(-c3cscn3)nc3c(Cl)cccc32)cc(C(F)(F)F)c1`, the Inhibition in assay [1] was -0.75%; in assay [2], 3.24%; in assay [3], -8.45%.

As to `O=[N+]([O-])c1ccc(Cn2c(-c3cscn3)nc3ccccc32)cc1`, the Inhibition in assay [1] was 13.21%; in assay [2], 3.4%; in assay [3] it was -41.75%.

For `N#Cc1ccccc1-c1ccc(Cn2c(-c3cscn3)nc3cc(Cl)ccc32)cc1`, the Inhibition was 8% in assay [1], -1.51% in assay [2] and -36.18% in assay [3].

With `Clc1cccc2c1nc(-c1cscn1)n2Cc1ccccc1`, the figures for the Inhibition in assay [1], in assay [2] and in assay [3] were 10.03%, 5.46% and -32.31%, respectively.

`Cn1c(-c2cscn2)nc2cc(Cl)ccc21`: the Inhibition was 8.32% in assay [1], 0.35% in assay [2] and -39.47% in assay [3].

As to `N#Cc1ccccc1-c1ccc(Cn2c(-c3cscn3)nc3c(Cl)cccc32)cc1`, the Inhibition in assay [1] is -3.22%; in assay [2], 5.26%; in assay [3], -8.16%.

In the case of `Nc1nc(Nc2ccccc2)sc1-c1nc2ccccc2c(=O)n1-c1ccccc1`, the Inhibition in assay [1] was 11.02%; in assay [2], 6.03%; in assay [3] it was -28.85%.

For the compound `Clc1ccc2c(c1)nc(-c1cscn1)n2Cc1ccccc1`, the Inhibition in assay [1] is 12.29%; in assay [2], 1.89%; in assay [3], -24.56%.

With `Nc1nc(Nc2ccc(Cl)cc2)sc1-c1nc2ccccc2c(=O)n1-c1ccccc1`, the Inhibition is 6.62% in assay [1], 3.78% in assay [2] and -54.18% in assay [3].

With `CCc1ccc(Nc2nc(N)c(-c3nc4ccccc4c(=O)n3-c3ccc(Cl)cc3)s2)cc1`, the Inhibition in assay [1] was 12.28%; in assay [2], 0.52%; in assay [3] it was -34.77%.

Consider `CCc1ccc(Nc2nc(N)c(-c3nc4ccccc4c(=O)n3-c3ccc(CC)cc3)s2)cc1`, for which the Inhibition was 12.46% in assay [1], 3.1% in assay [2] and -48.5% in assay [3].

In the case of `N#Cc1ccccc1-c1ccc(Cn2c(-c3cscn3)nc3ccccc32)cc1`, the Inhibition in assay [1] was 13.6%; in assay [2], 1.96%; in assay [3], -25.26%.

In the case of `Clc1cccc2[nH]c(-c3cscn3)nc12`, the Inhibition was 5.98% in assay [1], 15% in assay [2] and -19.67% in assay [3].

In the case of `N=C(Nc1ccccc1Cl)c1cscn1`, the Inhibition in assay [1] is 17.83%; in assay [2], 2.14%; in assay [3] it was -8.23%.

For `N#Cc1ccccc1-c1ccc(Cn2c(-c3cscn3)nc3ccc(Cl)cc32)cc1`, the results for the Inhibition in assay [1], in assay [2] and in assay [3] were 6.08%, 1.5% and -28.09%, respectively.

Regarding `CCc1ccc(-n2c(-c3sc(Nc4ccccc4)nc3N)nc3ccccc3c2=O)cc1`, the Inhibition in assay [1] was -7.9%; in assay [2], 0.25%; in assay [3], -54.61%.

Turning to `N#Cc1ccc(Cn2c(-c3cscn3)nc3c(Cl)cccc32)cc1`, the Inhibition in assay [1] was -10.25%; in assay [2], 4.47%; in assay [3], -42.41%.

Regarding `Cn1c(-c2cscn2)nc2c(Cl)cccc21`, the Inhibition was -3.44% in assay [1], 4.84% in assay [2] and -43.05% in assay [3].

As to `Nc1nc(Nc2ccccc2)sc1-c1nc2ccccc2c(=O)n1-c1ccc(Cl)cc1`, the Inhibition in assay [1] was -25.33%; in assay [2], 3.54%; in assay [3], -43.66%.
